About 11,000 (3.1%) of roughly 360,000 compounds were called active. Another 4% or so got no clear call; they are omitted. The list comes from a sample in which actives are over-represented; it also holds similar structures and randomly drawn compounds. Unmarked numbers belong to inactive results. Calls come from the whole dose curve; as a rule, active = well fitted inhibition curve with a large enough effect; inconclusive = small, poorly fitted or top-dose-only effect; inactive = no such curve, though single readings can be large or run the other way.
target: Schistosoma mansoni thioredoxin glutathione reductase (TGR) (UniProt Q962Y6); experiment: qHTS Assay for the Inhibitors of Schistosoma Mansoni Peroxiredoxins; details: purified TGR, DTNB reduction, TNB absorbance 405 nm; series mostly up to 114 µM; activity change, negative = inhibition: at the top concentration; note: nearly all actives have a fitted effect of over 60% in size
How it was run: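 First, TGR (20 nM dispensed) and NADPH were mixed with compound. Second, a 15 min room-temperature incubation followed. Third, further NADPH and then DTNB were added to start the reaction. Finally, TNB absorbance was monitored kinetically.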
% is set by controls: 0 for no effect and ±100 for the full control effect; potency is the fitted concentration of half-maximal effect.

Row | Compound | activity change, negative = inhibition | Potency
1 | COc1ccccc1N1CCN(C(CNC(=O)C(=O)NCc2ccc(C)cc2)c2cccnc2)CC1 (stereo not drawn) | -3.19% | 
2 | COc1ccc(C2CC(c3ccc(C)cc3)Nc3ncnn32)cc1 (stereo not drawn) | 7.07% | 
3 | COc1ccc(C(=O)NN2C(=O)C3C(c4ccccc4)C=CC(c4ccccc4)C3C2=O)cc1 (stereo not drawn) | 0.253% | 
4 | COc1ccc2cc(CCl)c(Cl)nc2c1 |  | 31.6 µM (active)
5 | CCC(C)NC(=O)C1c2ccccc2C(=O)N1Cc1ccccc1 (stereo not drawn) | -5.66% | 
6 | COc1ccccc1NC(=O)c1oc2ccccc2c1NC(=O)C(C)C | 4.86% | 
7 | COc1ccccc1OCC(=O)Nc1nnc2n1CCS2 | 5.09% | 
8 | Cc1ccc(S(=O)(=O)n2cnc3ccccc32)c(C)c1 | -18.3% | 
9 | Cc1ccc(C)c(S(=O)(=O)n2cnc3ccccc32)c1 | 5.84% | 
10 | CSc1ncc(Cl)c(C(=O)Nc2ccc(S(=O)(=O)N3CCCC(C)C3)cc2)n1 (stereo not drawn) | 1.82% | 
11 | COc1ccc(C2(Nc3cccc(F)c3)C(=O)c3ccccc3C2=O)cc1 | 9.65% | 
12 | CCN1N=C(c2ccccc2)CCC1=O | -0.45% | 
13 | Oc1ccc2ccccc2c1N=Nc1nccs1 |  | 17.8 µM (active)
14 | C/C=C(/C)C(=O)Nc1cccc(C2=NOC3(C2)C[C@@H](C(N)=O)N(C(=O)C2(C)CC2)C3)c1 (stereo partly drawn) | -18.8% | 
15 | O=C(NCC(c1ccco1)N1CCc2ccccc21)c1cccc(F)c1 (stereo not drawn) | 2.37% | 
16 | CCN(CC)S(=O)(=O)c1ccc(C(=O)N=c2sc3cccc(OC)c3n2C)cc1 | 8.26% | 
17 | Cc1c(Cl)cccc1NC(=O)CSc1ccc(-c2cccnc2)nn1 | 5.94% | 
18 | Cc1cccc(Oc2c([N+](=O)[O-])c(=O)n(C)c3ccccc23)c1 |  | 3.98 µM (active)
19 | CC(=O)N1CCc2cc(S(=O)(=O)NC(Cc3ccccc3)C(=O)NCc3ccc(C)cc3)ccc21 (stereo not drawn) | 0.332% | 
20 | CCN(CC(=O)NC(=O)NCc1ccccc1)Cc1nc2ccccc2c(=O)[nH]1 |  | 89.1 µM (active)
21 | Cc1cc(C)cc(C(=O)NC2C(=O)N3C(C(=O)O)=C(CSc4nnc(C)s4)CSC23)c1 (stereo not drawn) |  | 5.01 µM (active)
22 | CCOc1ccc(C2c3[nH]c4ccccc4c3CCN2Cc2cccn2-c2ncccn2)cc1 (stereo not drawn) | -22.4% | 
23 | CCOC(=O)c1ccc(-c2ccc(/C=C(\C#N)C(=O)Nc3ccc(OCC)cc3)o2)cc1 | 8.1% | 

Row | Compound | activity change, negative = inhibition | Potency
24 | O=c1oc(-c2ccco2)nc2sc3c(c12)CCCCC3 | 0.263% [at 57.1 µM] | 
25 | COc1ccc(NC(=O)CN(C)C(=O)c2cc(-c3ccc(C)o3)nc3ccccc23)cc1 |  | 28.2 µM (active)
26 | COc1ccccc1NC(=O)c1sc2nc(C)c(C(=O)Nc3ccc(Cl)cc3)c(-c3ccc(Br)cc3)c2c1N | 2.29% | 
27 | CCc1ccc(CNC(=O)c2cc3c(=O)n(CC)c4ccccc4c3s2)cc1 | 8.1% | 
28 | COc1cc(CC(=O)N/N=C/c2ccccc2)c([N+](=O)[O-])cc1OC | -4.34% | 
29 | Cc1ccc(S(=O)(=O)c2nc(-c3cccs3)oc2NCc2cccnc2)cc1 | -2.01% | 
30 | Cc1ccc(O)c(NC(=O)c2cc(-c3ccc(F)cc3)no2)c1 | -1.53% | 
31 | CCOc1ccc(-c2cc(C)n3nc(C(=O)Nc4ccc(C)c(C)c4)cc3n2)cc1 | -1.55% | 
32 | COc1ccccc1NC(=O)c1cc(Cl)nnc1Cl | -15.3% | 
33 | Cc1c2cnn(CC(=O)NCc3ccccn3)c(=O)c2c(C)n1Cc1ccc(Cl)cc1 |  | 44.7 µM (active)
34 | COc1cccc(N=C2SC(C(=O)Nc3cccc(Cl)c3)CC(=O)N2C)c1 (stereo not drawn) | -12.8% | 
35 | NC(=O)CC[C@@H]1NC(=O)[C@@H]2CCCN2C(=O)c2cc([N+](=O)[O-])cc(F)c2NCCC[C@@H](C(N)=O)NC1=O |  | 44.7 µM (active)
36 | COc1ccc2oc(=N)c(C(=O)Nc3ccc(Br)cc3)cc2c1 | 3.72% | 
37 | O=C(CSc1nc(-c2ccco2)cc(C(F)(F)F)n1)N1CCc2ccccc2C1 |  | 11.2 µM (active)
38 | CCOc1ccc(CCNC(=O)c2csc3c2CCCCC3)cc1 | 3.2% | 
39 | O=C(O)CCC(=O)N(Cc1cccs1)Cc1cccs1 | -0.146% | 
40 | COC(=O)c1cnc(N2CCN(c3ccccc3OC)CC2)c2ccccc12 | 4.26% | 
41 | Cc1nnc(SCc2cc(=O)c3cc(F)ccc3[nH]2)n1C | 1.82% | 
42 | COc1ccc(CNC(=O)CSc2n[nH]c(-c3ccc(F)cc3)n2)cc1 | 2.87% | 
43 | O=C(O)c1cnn2c(C(F)(F)F)cc(-c3ccccc3)nc12 | -20.4% | 
44 | CC1Cc2cc(S(=O)(=O)CCC(=O)NCc3ccc(Cl)cc3)ccc2N1C(=O)C1CC1 (stereo not drawn) | 2.16% | 
45 | Cc1ccsc1C1C(C#N)=C(N)OC2=C1C(=O)CC(C)(C)C2 (stereo not drawn) | 0.359% | 
46 | Cc1cccc(C)c1NC(=O)CS(=O)CC(=O)N1CCN(c2ccccc2)CC1 (stereo not drawn) | -8.81% | 

Row | Compound | activity change, negative = inhibition | Potency
47 | O=C(O)c1ccc(COc2c(F)c(F)cc(F)c2F)o1 |  | 35.5 µM (active)
48 | COc1cccc(C(C(=O)NC2CCCC2)N(C(=O)c2ccco2)c2cccc(C(C)=O)c2)c1OC (stereo not drawn) | -21.3% | 
49 | CCN(CC)CCNC(=O)CN1N=C(c2ccc(OC)cc2)CCC1=O | 0.497% | 
50 | CC1(C)CCSC(/C=C/c2ccccc2)=N1 |  | 17.8 µM (active)
51 | O=C(NCc1ccccc1Cl)C1=Cc2cc(Br)ccc2OC1 | 1.09% | 
52 | Cn1c(=O)c2c(nc(SCC(=O)Nc3ccc(F)cc3)n2Cc2ccc(Cl)cc2)n(C)c1=O | -12% | 
53 | CN(C)S(=O)(=O)c1ccc(N/C=C(\[N+](=O)[O-])S(=O)(=O)c2ccccc2)cc1 |  | 14.1 µM (active)
54 | COC(=O)CN(C(=S)Nc1ccc(Cl)cc1)C1CC(=O)N(c2ccc(OC)cc2)C1=O (stereo not drawn) | 3.21% | 
55 | COc1ccc(Cl)cc1S(=O)(=O)N1CCN(CC(=O)C(C)(C)C)CC1 | -27.4% | 
56 | O=S(=O)(NCCS(=O)(=O)N1CCN(c2ccccc2)CC1)c1ccc(Cl)cc1 | -1.31% | 
57 | COc1ccc(/C(C)=N/NC(=O)c2ccc3nc[nH]c3c2)cc1 | -6.56% | 
58 | O=[N+]([O-])c1c(NCCO)cc(Sc2nc3ccccc3s2)c2nonc12 |  | 0.1 µM (active)
59 | O=C(NCc1ccco1)c1nc2ncccn2n1 | 0.0944% | 
60 | O=C(CCS(=O)(=O)c1ccc2c(c1)NC(=O)CO2)Nc1cccc(C(F)(F)F)c1 | -1.11% | 
61 | CN(C)c1cccc(C(=O)Nc2nc3ccc(S(=O)(=O)NC(C)(C)C)cc3s2)c1 | -2.01% | 
62 | Cc1ccccc1CSc1nc(-c2ccccc2)nc2c1Cc1c(CO)cnc(C)c1O2 |  | 39.8 µM (active)
63 | COC(=O)c1ccc(COc2ccc(C#N)cc2)o1 | -7.11% | 
64 | O=C(c1ccc(Cl)cc1)n1nc(-c2cccnc2)nc1NCc1ccc(F)cc1 | 1.24% | 
65 | CN1C(=O)c2ccccc2Sc2ccc(NC(=O)Cc3ccc(Cl)cc3)cc21 | 2.52% | 
66 | CC(=O)C1=C(C)NC(=O)NC1c1ccc2c(c1)OCO2 (stereo not drawn) | 0.759% | 
67 | O=C(NCc1ccc(Cl)c(Cl)c1)c1cccnc1 | 10% | 
68 | C=CCSc1nnc(N2C(=O)C(O)=C(C(=O)c3ccco3)C2c2ccc(F)cc2)s1 (stereo not drawn) |  | 14.1 µM (active)
